According to the supplement of paper PMC8728848:
Many of the other results were omitted from the sample, so the strongest signals are more common in it than they were.

Experiments:
Test in all cases: glycan array binding signal (z-score within array); higher = stronger binding
Conditions in all cases: glycan notation: IUPAC condensed, linker removed
[1] = target: GlcNAc(a1-4)Gal(b1-4)GalNAc
Procedure, shortened: (§1)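 The binding signal is a Z-score computed within each array. Data were drawn from 3228 arrays in the Consortium for Functional Glycomics database, restricted to those with a known protein sequence. Scores were averaged over arrays of the same protein sequence at different concentrations or buffers, and over linkers, and negative values can be taken as non-binding.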

[2] = target: GlcNAc(a1-4)Gal(b1-4)GlcNAc(b1-3)Gal(b1-4)GlcNAc(b1-3)Gal(b1-4)GlcNAc
Procedure, shortened: as §1

[3] = target: GlcNAc(b1-2)[GlcNAc(b1-4)]Man(a1-3)[GlcNAc(b1-4)][GlcNAc(b1-2)[GlcNAc(b1-6)]Man(a1-6)]Man(b1-4)GlcNAc(b1-4)[Fuc(a1-6)]GlcNAc
Procedure, shortened: as §1

[4] = target: GlcNAc(b1-2)[GlcNAc(b1-6)]Man(a1-6)[GlcNAc(b1-2)Man(a1-3)]Man(b1-4)GlcNAc(b1-4)[Fuc(a1-6)]GlcNAc
Procedure, shortened: as §1

[5] = target: GlcNAc(b1-3)Gal(b1-4)GlcNAc(b1-3)Gal(b1-4)GlcNAc
Procedure, shortened: as §1

[6] = target: GlcNAc(b1-3)Gal(b1-4)GlcNAc(b1-3)Gal(b1-4)GlcNAc(b1-2)Man(a1-3)[GlcNAc(b1-3)Gal(b1-4)GlcNAc(b1-3)Gal(b1-4)GlcNAc(b1-2)Man(a1-6)]Man(b1-4)GlcNAc(b1-4)[Fuc(a1-6)]GlcNAc
Procedure, shortened: as §1

[7] = target: GlcNAc(b1-3)Gal(b1-4)GlcNAc(b1-3)Gal(b1-4)GlcNAc(b1-2)[GlcNAc(b1-3)Gal(b1-4)GlcNAc(b1-3)Gal(b1-4)GlcNAc(b1-6)]Man(a1-6)[GlcNAc(b1-3)Gal(b1-4)GlcNAc(b1-3)Gal(b1-4)GlcNAc(b1-2)Man(a1-3)]Man(b1-4)GlcNAc(b1-4)[Fuc(a1-6)]GlcNAc
Procedure, shortened: as §1

[8] = target: GlcNAc(b1-4)GlcNAc(b1-4)GlcNAc(b1-4)GlcNAc(b1-4)GlcNAc
Procedure, shortened: as §1

[9] = target: Man(a1-2)Man(a1-3)[Man(a1-2)Man(a1-6)]Man
Procedure, shortened: as §1

[10] = target: Man(a1-2)Man(a1-3)[Man(a1-2)Man(a1-6)]Man(a1-6)[Man(a1-2)Man(a1-2)Man(a1-3)]Man
Procedure, shortened: as §1

[11] = target: Man(a1-3)[Man(a1-6)]Man(a1-6)[Man(a1-2)Man(a1-3)]Man(b1-4)GlcNAc(b1-4)GlcNAc
Procedure, shortened: as §1

[12] = target: Man(a1-3)[Man(a1-6)]Man(a1-6)[Man(a1-3)]Man
Procedure, shortened: as §1

Man(a1-6)Man = target: Man(a1-6)Man
Procedure, shortened: as §1

[13] = target: Neu5Ac(a2-3)Gal(b1-4)GlcNAc(b1-3)Gal(b1-4)GlcNAc(b1-3)Gal(b1-4)GlcNAc(b1-2)Man(a1-3)[Neu5Ac(a2-3)Gal(b1-4)GlcNAc(b1-3)Gal(b1-4)GlcNAc(b1-3)Gal(b1-4)GlcNAc(b1-2)Man(a1-6)]GalNAc
Procedure, shortened: as §1

[14] = target: Neu5Ac(a2-3)Gal(b1-4)GlcNAc(b1-3)Gal(b1-4)GlcNAc(b1-3)[Neu5Ac(a2-3)Gal(b1-4)GlcNAc(b1-3)Gal(b1-4)GlcNAc(b1-6)]GalNAc
Procedure, shortened: as §1

[15] = target: Neu5Ac(a2-3)Gal(b1-4)GlcNAc(b1-3)[Neu5Ac(a2-3)Gal(b1-4)GlcNAc(b1-6)]GalNAc
Procedure, shortened: as §1

[16] = target: Neu5Ac(a2-3)Gal(b1-4)GlcNAc(b1-6)[Gal(b1-3)]GalNAc
Procedure, shortened: as §1

[17] = target: Neu5Ac(a2-3)Gal(b1-4)[Fuc(a1-3)]GlcNAc(b1-2)Man
Procedure, shortened: as §1

[18] = target: Neu5Ac(a2-6)Gal(b1-3)GlcNAc(b1-3)[Gal(b1-4)GlcNAc(b1-6)]Gal(b1-4)Glc
Procedure, shortened: as §1

[19] = target: Neu5Ac(a2-6)Gal(b1-4)GlcNAc
Procedure, shortened: as §1

[20] = target: Neu5Ac(a2-6)Gal(b1-4)GlcNAc(b1-2)Man(a1-6)Man(b1-4)GlcNAc(b1-4)GlcNAc
Procedure, shortened: as §1

[21] = target: Neu5Ac(a2-6)Gal(b1-4)GlcNAc(b1-3)Gal(b1-4)GlcNAc(b1-3)[Neu5Ac(a2-6)Gal(b1-4)GlcNAc(b1-3)Gal(b1-4)GlcNAc(b1-6)]GalNAc
Procedure, shortened: as §1

[22] = target: Neu5Ac(a2-6)Gal(b1-4)GlcNAc(b1-3)Gal(b1-4)GlcNAc(b1-6)[Gal(b1-3)]GalNAc
Procedure, shortened: as §1

[23] = target: Neu5Ac(a2-6)Gal(b1-4)GlcNAc(b1-6)[Gal(b1-3)GlcNAc(b1-3)]Gal(b1-4)Glc
Procedure, shortened: as §1

Neu5Ac(a2-6)GalNAc = target: Neu5Ac(a2-6)GalNAc
Procedure, shortened: as §1

[24] = target: Neu5Ac(a2-6)GalNAc(b1-4)GlcNAc
Procedure, shortened: as §1

[25] = target: Neu5Ac(a2-6)GalNAc(b1-4)GlcNAc6S
Procedure, shortened: as §1

[26] = target: Neu5Ac(a2-6)GlcNAc(b1-4)GlcNAc
Procedure, shortened: as §1

[27] = target: Neu5Ac(a2-8)Neu5Ac(a2-3)Gal(b1-4)Glc
Procedure, shortened: as §1

B1: Aap brpt (Staphylococcus epidermidis) (protein)
chain: VDGDPITSTEEIPFDKKREFDPNLAPGTEKVVQKGEPGTKTITTPTTKNPLTGEKVGEGEPTEKITKQPVDEIVHYGGEEIKTGHKDEFDPNAPKGSQTTQPGKPGVKNPDTGEVVTPPVDDVTKYGPVDGDPITSTEEIPFDKKREFDPNLAPGTEKVVQKGEPGTKTITTPTTKNPLTGEKVGEGEPTEKITKQPVDEIVHYGGEEIKPGHKDEFDPNAPKGSQEDVPGKPGVKNPDTGEVVTPPVDDVTKYGPVDGDSITSTEEIPFDKKREFDPNLAPGTEKVVQKGEPGTKTITTPTTKNPLTGEKVGEGEPTEKITKQPVDEIVHYGGEQIPQGHKDEFDPNAPVDSKTEVPGKPGVKNPDTGEVVTPPVDDVTKYGPVDGDSITSTEEIPFDKKREFDPNLAPGTEKVVQKGEPGTKTITTPTTKNPLTGEKVGEGKSTEKVTKQPVDEIVEYGPTK
- glycan array binding signal (z-score) [1]: -1.15
- glycan array binding signal (z-score) [2]: 0.541
- glycan array binding signal (z-score) [3]: 0.314
- glycan array binding signal (z-score) [4]: -0.222
- glycan array binding signal (z-score) [5]: -0.363
- glycan array binding signal (z-score) [6]: 2.65
- glycan array binding signal (z-score) [7]: 3.02
- glycan array binding signal (z-score) [8]: -1.51
- glycan array binding signal (z-score) [9]: -0.923
- glycan array binding signal (z-score) [10]: 2.59
- glycan array binding signal (z-score) [11]: 2.29
- glycan array binding signal (z-score) [12]: -1
- glycan array binding signal (z-score) (Man(a1-6)Man): 1.21
- glycan array binding signal (z-score) [13]: 1.19
- glycan array binding signal (z-score) [14]: 0.565
- glycan array binding signal (z-score) [15]: 0.328
- glycan array binding signal (z-score) [16]: -0.96
- glycan array binding signal (z-score) [17]: 0.096
- glycan array binding signal (z-score) [18]: -0.86
- glycan array binding signal (z-score) [19]: -0.403
- glycan array binding signal (z-score) [20]: -0.15
- glycan array binding signal (z-score) [21]: 2.85
- glycan array binding signal (z-score) [22]: 2.73
- glycan array binding signal (z-score) [23]: 0.258
- glycan array binding signal (z-score) (Neu5Ac(a2-6)GalNAc): 1.84
- glycan array binding signal (z-score) [24]: 0.115
- glycan array binding signal (z-score) [25]: -0.313
- glycan array binding signal (z-score) [26]: 2.43
- glycan array binding signal (z-score) [27]: -0.002
